By inhibition is commonly meant the change of the read-out against control, counted positive when it falls.

Results filed as inconclusive are left out. Activity calls are given as the source filed them.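 Rule for the calls, unless noted: active = inhibition above 54%, about 3 SD of non-fluorescent compounds; inactive = the rest.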

Assay [1] can be described thus: rapamycin-like changes in RPL19A-GFP expression – cell-based, S. cerevisiae, multiplex flow cytometry, primary screen (AID 1862; in the data active = percent of DMSO control GFP below about 86%;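 note: lower values mimic rapamycin by blocking the RPL19A rise seen in DMSO cells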). The settings on record: S. cerevisiae RPL19A-GFP strain, flow cytometry fluorescence, 3 h; at 10 µM; stronger effect = lower value. On the technique in general: Flow cytometry measures light scatter and fluorescence of single cells or particles in a stream.

Assay [2] can be described thus: TOR pathway GLN3 branch reporter MEP2-GFP changes – S. cerevisiae, multiplex flow cytometry, primary screen (AID 1867;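 active = GFP response, as percent of the DMSO control, above the screen-wide mean plus 3 SD, about 139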;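 note: median GFP channel fluorescence of barcode-gated MEP2-GFP cells measured by flow cytometry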). The settings on record: S. cerevisiae MEP2-GFP strain, 3 h, at 10 µM, stronger effect = higher value, 100% means same as DMSO wells.
Assay [3] in a line: TOR pathway RTG branch CIT2 reporter changes – S. cerevisiae, GFP fusion, multiplex flow cytometry, primary screen (AID 1870;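 active = percent response above a set limit, the screen-wide mean plus 3 SD, cut at about 130% in these data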;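 note: barcoded CIT2-GFP strain pooled with four other GFP strains with rapamycin as positive control; median GFP fluorescence per well over plate mean of DMSO wells so 100% = DMSO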). The settings on record: S. cerevisiae CIT2-GFP expression, 3 h, at 10 µM, stronger effect = higher value.
Assay [4] in a line: TOR pathway LAP4-GFP level changes – S. cerevisiae, multiplex flow cytometry, primary screen (AID 1873;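 active = GFP signal, as percent of the solvent control, above the screen mean plus 3 SD, about 149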). The settings on record: S. cerevisiae LAP4-GFP expression, 3 h, at 10 µM, stronger effect = higher value.
Assay [5] is described as follows: yeast AGP1-GFP level changes, GLN3 branch – cell-based, multiplex flow cytometry, S. cerevisiae, primary screen (AID 1887;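 active = GFP signal above the screen-wide mean plus 3 SD, that is over about 124.5% of the solvent control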;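 note: AGP1-GFP fusion strain of S. cerevisiae within a five-strain barcoded multiplex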). To be noted: 3 h, at 10 µM, stronger effect = higher value.
Assay [6] in a line: reduced mouse 2C T cell binding to pMHC/ICAM-1 vesicles – MLPCN validation set, flow cytometry, LFA-1/ICAM-1 modulator project, pilot screen (AID 2523;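 active = response below a set limit, under 55% cells CD8-positive and vesicle-bound, and CD8 cells' 90th-percentile brightness under 279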;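 for vesicle binding response: mean PE anti-B7-1 fluorescence of CD8+ cells relative to row control; 100% = QL9-loaded vesicles with DMSO vehicle in the same plate row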). To be noted: 2C mouse CD8+ T cells, at 7 µM, stronger effect = lower value; double positive events: measured here: CD8+/vesicle+ event percentage.
Assay [7] deals with Integrin beta-1 (Homo sapiens) + Integrin alpha-4 (Homo sapiens) (UniProt P13612+P05556). Kind of assay: alpha4beta1 integrin LIBS antibody binding reduction – U937 cells, HUTS-21 mAb, flow cytometry, validation set, VLA-4 allosteric modulator project, pilot screen (AID 2674;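 active = inhibition above 50%, about 3 SD of the validation set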;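 note: antibody binding induced by the VLA-4 ligand LDV present at three times its Kd; 0% = LDV ligand with antibody and no compound and 100% = antibody without LDV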). To be noted: HUTS-21 LIBS mAb binding, at 6.7 µM, stronger effect = higher value, binding induced by LDV ligand.
Integrin beta-1 (Homo sapiens) + Integrin alpha-4 (Homo sapiens), sequence (P05556 whole entry, looked up): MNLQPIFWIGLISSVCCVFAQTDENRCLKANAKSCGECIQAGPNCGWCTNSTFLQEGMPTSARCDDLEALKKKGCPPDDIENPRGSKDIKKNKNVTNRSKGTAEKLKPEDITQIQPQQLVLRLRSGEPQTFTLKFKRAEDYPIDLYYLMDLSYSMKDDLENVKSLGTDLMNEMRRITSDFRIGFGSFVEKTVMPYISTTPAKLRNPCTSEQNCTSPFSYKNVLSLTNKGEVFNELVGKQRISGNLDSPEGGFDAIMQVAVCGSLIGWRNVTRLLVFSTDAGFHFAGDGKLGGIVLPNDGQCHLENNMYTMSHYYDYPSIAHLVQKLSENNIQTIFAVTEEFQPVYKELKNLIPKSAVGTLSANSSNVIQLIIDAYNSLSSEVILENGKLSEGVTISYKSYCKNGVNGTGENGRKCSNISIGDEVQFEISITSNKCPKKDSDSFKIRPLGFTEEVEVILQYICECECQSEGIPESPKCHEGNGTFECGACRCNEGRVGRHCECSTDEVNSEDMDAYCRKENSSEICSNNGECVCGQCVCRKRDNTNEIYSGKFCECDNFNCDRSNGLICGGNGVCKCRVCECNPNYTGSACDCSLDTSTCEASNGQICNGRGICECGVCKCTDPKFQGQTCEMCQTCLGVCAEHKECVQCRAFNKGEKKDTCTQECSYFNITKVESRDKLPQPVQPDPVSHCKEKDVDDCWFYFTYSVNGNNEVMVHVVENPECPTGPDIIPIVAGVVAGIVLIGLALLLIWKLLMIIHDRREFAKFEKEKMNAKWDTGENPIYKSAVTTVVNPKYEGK
Integrin beta-1 (Homo sapiens) + Integrin alpha-4 (Homo sapiens), sequence (P13612 whole entry, looked up): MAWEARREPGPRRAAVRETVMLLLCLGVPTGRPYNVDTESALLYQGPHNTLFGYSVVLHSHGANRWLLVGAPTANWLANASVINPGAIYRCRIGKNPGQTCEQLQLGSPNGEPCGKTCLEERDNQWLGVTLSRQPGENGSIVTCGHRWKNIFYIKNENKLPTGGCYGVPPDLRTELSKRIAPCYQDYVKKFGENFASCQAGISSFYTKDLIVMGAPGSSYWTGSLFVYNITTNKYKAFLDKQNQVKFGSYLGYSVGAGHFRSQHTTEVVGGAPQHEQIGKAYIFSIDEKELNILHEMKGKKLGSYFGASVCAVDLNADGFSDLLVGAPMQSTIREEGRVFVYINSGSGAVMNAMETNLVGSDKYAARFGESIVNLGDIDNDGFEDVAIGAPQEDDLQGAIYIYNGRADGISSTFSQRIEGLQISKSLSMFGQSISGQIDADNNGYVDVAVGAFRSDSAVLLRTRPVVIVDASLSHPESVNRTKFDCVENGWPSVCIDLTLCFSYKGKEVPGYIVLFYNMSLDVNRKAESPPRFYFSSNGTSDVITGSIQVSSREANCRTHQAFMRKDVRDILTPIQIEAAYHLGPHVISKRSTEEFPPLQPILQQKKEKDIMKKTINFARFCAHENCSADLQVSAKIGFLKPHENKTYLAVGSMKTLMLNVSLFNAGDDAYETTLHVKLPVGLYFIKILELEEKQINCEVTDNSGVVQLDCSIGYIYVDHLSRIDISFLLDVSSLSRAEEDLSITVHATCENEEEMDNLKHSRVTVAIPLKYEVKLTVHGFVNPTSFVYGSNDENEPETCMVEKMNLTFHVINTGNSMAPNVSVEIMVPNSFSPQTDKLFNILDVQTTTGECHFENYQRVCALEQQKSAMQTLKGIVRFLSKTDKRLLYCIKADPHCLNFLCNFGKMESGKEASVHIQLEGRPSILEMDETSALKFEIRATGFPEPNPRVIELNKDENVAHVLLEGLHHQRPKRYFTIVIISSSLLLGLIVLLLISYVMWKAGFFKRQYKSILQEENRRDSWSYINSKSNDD

Assay [8] in a line: calorie-restriction mimetic ROS inhibitors, yeast – validation compound set, pilot screen (AID 2706;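 active = superoxide response below 65% of plate, a cut near 3 SD across the whole screen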;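 note: yeast exposed to compound for one week at 30 degrees C before staining; 100% = mean of all compound wells on the same plate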). To be noted: S. cerevisiae aging, superoxide DHE fluorescence; at 10 µM; stronger effect = lower value.
The target of assay [9] is Beta-adrenergic receptor kinase 1 (Homo sapiens) (UniProt P25098). Kind of assay: GRK2 binders displacing RNA aptamer, biochemical, validation, human GRK2, bead flow cytometry (AID 488806;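 active = aptamer binding inhibition above 30%, about 3 SD of noise from non-fluorescent compounds; inactive = inhibition at or below 30%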). The settings on record: bead-bound GRK2, FAM-aptamer displacement, at 10 µM, stronger effect = higher value.
Beta-adrenergic receptor kinase 1 (Homo sapiens), sequence (P25098 whole entry, looked up): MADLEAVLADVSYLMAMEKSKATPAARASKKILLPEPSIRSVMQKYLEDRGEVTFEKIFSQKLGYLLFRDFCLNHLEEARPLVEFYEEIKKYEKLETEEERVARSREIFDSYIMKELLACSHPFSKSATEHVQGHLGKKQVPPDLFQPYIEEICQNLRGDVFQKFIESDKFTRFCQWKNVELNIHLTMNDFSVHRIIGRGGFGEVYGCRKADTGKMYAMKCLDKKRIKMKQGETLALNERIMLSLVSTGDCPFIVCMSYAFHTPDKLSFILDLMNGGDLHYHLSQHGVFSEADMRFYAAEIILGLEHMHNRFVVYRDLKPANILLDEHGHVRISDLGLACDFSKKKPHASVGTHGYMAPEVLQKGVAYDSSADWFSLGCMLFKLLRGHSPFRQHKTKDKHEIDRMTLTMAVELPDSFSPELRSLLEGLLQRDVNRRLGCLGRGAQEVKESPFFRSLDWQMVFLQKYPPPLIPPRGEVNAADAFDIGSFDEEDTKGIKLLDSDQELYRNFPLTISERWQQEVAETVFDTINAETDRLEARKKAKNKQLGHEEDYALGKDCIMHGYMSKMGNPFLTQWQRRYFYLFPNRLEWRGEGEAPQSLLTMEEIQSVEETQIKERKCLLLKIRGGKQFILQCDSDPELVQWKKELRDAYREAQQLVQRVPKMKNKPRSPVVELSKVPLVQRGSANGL
Assay [10] concerns the target Beta-2 adrenergic receptor (Homo sapiens) (UniProt P07550). Kind of assay: agonist-induced loss of surface beta2AR – cell-based, FAP fluorogen, flow cytometry, validation set, pilot screen (AID 504459;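 active = percent response above 42, roughly 3 SD of non-fluorescent test compounds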;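 note: agonist-driven loss of surface beta2AR via internalization measured by FAP dye flow cytometry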). The settings on record: Am2.2-beta2AR cells, at 10 µM, stronger effect = higher value.
For assay [11], the target named is AP-2 complex subunit beta (Homo sapiens) (UniProt P63010). The assay can be described thus: beta-arrestin/AP2 interaction blockers – biochemical, validation set, GST-AP2 beads, flow cytometry, pilot screen (AID 504541).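 Note: AP2 carries R879A mutation and is captured from E. coli lysate; bead-bound FITC arrestin peptide fluorescence measuring arrestin peptide binding to AP2; 0% = DMSO wells and 100% = excess unlabeled arrestin peptide control.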 To be noted: FITC arrestin peptide, at 10 µM, stronger effect = higher value, AP2 beta2 appendage fragment, R879A mutant.
AP-2 complex subunit beta (Homo sapiens), sequence (P63010 whole entry, looked up, the tested form may be a part, one chain of several): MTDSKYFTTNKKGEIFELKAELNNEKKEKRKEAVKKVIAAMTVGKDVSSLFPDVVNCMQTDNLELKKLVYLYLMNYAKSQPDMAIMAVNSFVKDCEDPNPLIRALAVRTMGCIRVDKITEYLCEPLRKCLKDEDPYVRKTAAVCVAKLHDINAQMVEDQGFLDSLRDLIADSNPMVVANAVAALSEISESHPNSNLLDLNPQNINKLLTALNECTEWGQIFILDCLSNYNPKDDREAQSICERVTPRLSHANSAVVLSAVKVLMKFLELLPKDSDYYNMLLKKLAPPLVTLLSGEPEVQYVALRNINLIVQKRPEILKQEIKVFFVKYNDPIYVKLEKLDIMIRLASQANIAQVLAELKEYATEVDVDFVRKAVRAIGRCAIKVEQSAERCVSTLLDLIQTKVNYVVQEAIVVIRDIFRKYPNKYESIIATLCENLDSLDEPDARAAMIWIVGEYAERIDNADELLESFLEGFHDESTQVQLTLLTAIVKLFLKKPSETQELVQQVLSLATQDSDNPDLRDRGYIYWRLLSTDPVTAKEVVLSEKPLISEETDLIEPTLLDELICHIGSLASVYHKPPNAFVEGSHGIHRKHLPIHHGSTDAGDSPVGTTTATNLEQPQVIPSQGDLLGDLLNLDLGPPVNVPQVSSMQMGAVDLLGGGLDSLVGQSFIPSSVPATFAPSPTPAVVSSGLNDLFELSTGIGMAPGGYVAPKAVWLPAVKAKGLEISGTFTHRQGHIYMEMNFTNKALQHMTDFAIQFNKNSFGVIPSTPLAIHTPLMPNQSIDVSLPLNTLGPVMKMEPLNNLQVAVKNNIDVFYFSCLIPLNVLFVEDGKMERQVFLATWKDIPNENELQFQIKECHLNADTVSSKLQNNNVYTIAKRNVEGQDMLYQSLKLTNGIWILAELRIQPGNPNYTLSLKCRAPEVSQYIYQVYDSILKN
The nature of assay [12]: cytosolic pH regulators acting via V-ATPase – S. cerevisiae, pHLuorin, HTS validation (AID 504600; in the data active = response above about 15%;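 note: plate controls were DMSO for no effect and reference compound for full effect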). To be noted: V-ATPase proton transport, at 10 µM, stronger effect = higher value.
The subject of assay [13] is anti-desmoglein-3 scFv antibody binding to human DSG3. Kind of assay: blockers of pathogenic pemphigus antibody–desmoglein-3 binding – biochemical, validation compound set, bead-based, flow cytometry, pilot screen (AID 588368;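 active = binding below the plate cutoff, the plate median minus 3 SD, with a reading above zero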;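 note: signal is the median channel fluorescence of bead-bound GFP antibody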). The settings on record: Protein G beads, DSG3-Fc, scFv-GFP binding, at 10 µM, stronger effect = lower value.
Assay [14] is described as follows: Nile Red efflux blockade in pump-expressing yeast – validation compound set, multiplex, phenotypic, pilot screen (AID 588506;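 active = efflux inhibition above 0.42, the validation set average plus 4 SD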;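 note: Nile Red retained in cells so higher fluorescence means more efflux inhibition; 0 = negative control wells and 1 = enniatin B 25 µM full block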). The settings on record: S. cerevisiae pump-expressing triplex, Nile Red efflux flow cytometry; at 10 µM; stronger effect = higher value; the pumps come from Candida albicans.
The target in assay [15] is ATP-binding cassette sub-family B member 6 (Homo sapiens) (UniProt Q9NP58). The assay can be described thus: blockers of ABCB6-driven porphyrin uptake – K562-ABCB6 cells, flow cytometry, validation set, pilot screen (AID 588550;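 active = inhibition above the screen-wide mean plus 3 SD, about 51%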;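 note: 0% = DMSO wells and 100% = benzethonium chloride 70 µM positive control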). The settings on record: K562-ABCB6 porphyrin accumulation, 1 h, at 10 µM, stronger effect = higher value.
ATP-binding cassette sub-family B member 6 (Homo sapiens), sequence (Q9NP58 whole entry, looked up): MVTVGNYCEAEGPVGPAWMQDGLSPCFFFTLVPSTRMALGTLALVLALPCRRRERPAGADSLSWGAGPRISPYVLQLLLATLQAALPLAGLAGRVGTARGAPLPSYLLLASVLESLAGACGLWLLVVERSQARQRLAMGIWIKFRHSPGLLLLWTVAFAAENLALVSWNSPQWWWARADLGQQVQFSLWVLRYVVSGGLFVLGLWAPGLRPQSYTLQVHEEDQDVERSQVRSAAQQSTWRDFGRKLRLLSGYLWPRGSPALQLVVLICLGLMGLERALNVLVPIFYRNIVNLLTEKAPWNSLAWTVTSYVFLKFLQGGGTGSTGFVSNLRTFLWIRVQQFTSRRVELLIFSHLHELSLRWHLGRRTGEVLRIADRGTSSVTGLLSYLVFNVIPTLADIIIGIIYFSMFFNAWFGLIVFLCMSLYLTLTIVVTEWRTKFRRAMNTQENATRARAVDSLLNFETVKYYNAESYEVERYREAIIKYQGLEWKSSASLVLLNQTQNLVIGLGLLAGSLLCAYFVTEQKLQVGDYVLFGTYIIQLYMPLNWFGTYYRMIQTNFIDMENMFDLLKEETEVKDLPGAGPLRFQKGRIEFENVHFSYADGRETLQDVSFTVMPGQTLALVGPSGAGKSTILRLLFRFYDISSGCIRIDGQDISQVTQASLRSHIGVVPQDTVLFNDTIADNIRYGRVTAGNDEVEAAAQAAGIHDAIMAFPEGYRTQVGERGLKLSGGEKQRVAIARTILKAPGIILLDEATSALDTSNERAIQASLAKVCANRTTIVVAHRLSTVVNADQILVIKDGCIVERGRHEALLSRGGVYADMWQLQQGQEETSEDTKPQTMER
Assay [16] in a line: AML differentiation inducers, ER-HoxA9 marrow cells – cell-based, GFP/MAC1 double positive, flow cytometry, validation set, primary screen (AID 588685;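 active = differentiation response of at least 50%, scaled between solvent and reference control, from cells with both markers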;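 note: compound exposure lasts four days before antibody staining and flow analysis; 0% = DMSO wells and 100% = 5 µM fulvestrant positive control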). To be noted: stronger effect = higher value, normalized: vehicle 0, fulvestrant 100.

Beta-2 adrenergic receptor (Homo sapiens), sequence (P07550 whole entry, looked up): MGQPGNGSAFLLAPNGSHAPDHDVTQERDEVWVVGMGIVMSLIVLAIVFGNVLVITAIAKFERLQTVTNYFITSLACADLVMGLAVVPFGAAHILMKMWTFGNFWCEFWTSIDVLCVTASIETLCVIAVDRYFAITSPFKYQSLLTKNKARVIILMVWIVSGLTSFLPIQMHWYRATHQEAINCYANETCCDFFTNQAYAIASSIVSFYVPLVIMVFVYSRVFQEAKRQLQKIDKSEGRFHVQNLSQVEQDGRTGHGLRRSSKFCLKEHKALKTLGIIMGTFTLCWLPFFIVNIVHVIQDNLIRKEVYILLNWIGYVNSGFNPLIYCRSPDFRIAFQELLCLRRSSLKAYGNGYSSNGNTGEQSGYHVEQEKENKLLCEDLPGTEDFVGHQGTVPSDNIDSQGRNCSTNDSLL

On to `CN1CC2CCCC3(C1)C(=O)NC1(CCCCC1)N=C23` (stereo not drawn), for which the percent of DMSO control GFP in assay [1] is 105% (inactive). Besides, the figures for the GFP response vs DMSO in assay [2] and in assay [4] were 105% (inactive) and 97.3% (inactive), respectively. Besides, in assay [3], the percent response of DMSO control was 111% (inactive). The GFP response, % of DMSO in assay [5] is 107% (inactive). This compound also had a double positive events in assay [6] of 58.9%. The vesicle binding response in assay [6] is 281% (inactive). In addition, the inhibition in assay [7] is 3.7% (inactive); in [11], -5.67% (inactive); in assay [15] it was 1% (inactive). For the same compound, the superoxide response (% of plate) in assay [8] was 103% (inactive). The aptamer binding inhibition in assay [9] is 1% (inactive). Besides, the response in assay [10] is -7.22% (inactive); in assay [12], 3.54% (inactive). Also, the binding (% of control) in assay [13] was 99% (inactive). Besides, the efflux inhibition (fraction of control) in [14] was -0.26 (inactive). Also, the differentiation response in assay [16] was -6.6% (inactive).

Take `Cc1cc(C(=O)Nc2ccccc2C(=O)N2CCCCC2)ccc1[N+](=O)[O-]`: the percent of DMSO control GFP in assay [1] was 98.4% (inactive). Further, the values for the GFP response vs DMSO in assay [2] and in assay [4] were 103% (inactive) and 114% (inactive), respectively. Further, the percent response of DMSO control in [3] was 86.7% (inactive). The GFP response, % of DMSO in assay [5] was 103% (inactive). The compound also showed a double positive events in assay [6] of 62.3%. For the same compound, the vesicle binding response in assay [6] was 168% (inactive). For the same compound, the inhibition was -7.08% (inactive) in assay [7], 19.6% (inactive) in [11] and 8% (inactive) in assay [15]. In addition, in [8], the superoxide response (% of plate) was 124% (inactive). Besides, the aptamer binding inhibition in [9] is 1% (inactive). For the same compound, the figures for the response in [10] and in [12] were -23.4% (inactive) and -4.47% (inactive), respectively. In addition, in [13], the binding (% of control) was 108% (inactive). The efflux inhibition (fraction of control) in assay [14] was -0.04 (inactive). The differentiation response in [16] was -8.93% (inactive).

For `CCCc1cc(=O)[nH]c(=S)[nH]1`, the percent of DMSO control GFP in assay [1] was 99.1% (inactive). For the same compound, the GFP response vs DMSO in [2] is 101% (inactive); in assay [4], 103% (inactive). Further, the percent response of DMSO control in assay [3] was 96.5% (inactive). The GFP response, % of DMSO in assay [5] was 107% (inactive). Moreover, in assay [6], the double positive events was determined as 61.7%. Besides, the vesicle binding response in [6] is 144% (inactive). In addition, the inhibition was -2.43% (inactive) in [7], -5.08% (inactive) in [11] and -3% (inactive) in [15]. In addition, the superoxide response (% of plate) in assay [8] was 86.8% (inactive). For the same compound, the aptamer binding inhibition in assay [9] is 0% (inactive). Also, the values for the response in assay [10] and in [12] were -3.16% (inactive) and 12.1% (inactive), respectively. In [13], the binding (% of control) is 101% (inactive). Moreover, the efflux inhibition (fraction of control) in [14] was 0.44 (active). The differentiation response in [16] was -1.65% (inactive).

On to `CCc1cc(/C(Cc2ccccn2)=N\O)c(O)cc1O`, for which the percent of DMSO control GFP in [1] was 99.1% (inactive). Besides, the GFP response vs DMSO in assay [2] was 102% (inactive); in assay [4] it was 83.7% (inactive). Moreover, the percent response of DMSO control in [3] was 107% (inactive). In addition, the GFP response, % of DMSO in assay [5] is 91.4% (inactive). The same compound registered a double positive events in assay [6] of 52.1%. For the same compound, in assay [6], the vesicle binding response was 51.2% (active). Moreover, the values for the inhibition in assay [7], in assay [11] and in assay [15] were -14.1% (inactive), 15.4% (inactive) and 1% (inactive), respectively. In assay [8], the superoxide response (% of plate) was 104% (inactive). Besides, the aptamer binding inhibition in assay [9] was 3% (inactive). Also, the response in assay [10] was 10.8% (inactive); in assay [12], 2.25% (inactive). Also, the binding (% of control) in assay [13] was 101% (inactive). Further, the efflux inhibition (fraction of control) in [14] was -0.17 (inactive). Also, the differentiation response in assay [16] is -5.6% (inactive).

For the origin of these results see PubChem BioAssay.
